Rows were chosen to be rich in hits. Some 4.7% of all compounds tested hit in one or more screens of this group.
SKKanGAS inh: SKKanGAS growth inhibition. AID 1662. 300,000 tested, 1.3% active. inhibition, % at 7.5 µM. S. pyogenes SKKanGAS, kanamycin growth, BacTiter-Glo, 6 h;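 active means mean replicate score, as percent of positive control median, at least 50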;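 further: strain carries kanamycin resistance gene driven by streptokinase promoter and grows in 40 µg/ml kanamycin; loss of luminescence reflects streptokinase promoter inhibition or plain growth inhibition; 0% = median of DMSO wells and 100% = positive control at its reference dose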
TIM10 inh: inhibits growth of TIM10 yeast strain; S. cerevisiae TIM10 strain growth, BacTiter-Glo luminescence, 24 h; inhibition, % at 10 µM; 330,000 tested, 1.4% active; AID 463195;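 active means inhibition of 40% or more at the single tested concentration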;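 further: wild-type TIM10 isogenic control strain grown at permissive 25 °C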
PfHsp90 yeast 2: growth inhibition of yeast expressing Plasmodium Hsp90 | AID 504621 | inhibition, % at 9.4 µM | 310,000 tested, 0.32% active | S. cerevisiae expressing PfHsp90, BacTiter-Glo ATP, 48 h; yeast lacking PDR1 and PDR3 efflux regulators;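 active means every replicate shows inhibition above about 80%, whatever the replicate mean, limit read from the data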;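 further: 0% = DMSO neutral controls and 100% = 20 µM radicicol positive controls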
ATG4B inh: blocks human ATG4B protease cleavage of LC3 substrate. AID 504462. 340,000 tested, 0.51% active. ATG4B cleavage of LC3-PLA2, NBD-HPC fluorescence, 1 h. inhibition, % at 8.33 µM; in the data active means inhibition above about 40%
Target sequence (Q9Y4P1 whole entry, looked up): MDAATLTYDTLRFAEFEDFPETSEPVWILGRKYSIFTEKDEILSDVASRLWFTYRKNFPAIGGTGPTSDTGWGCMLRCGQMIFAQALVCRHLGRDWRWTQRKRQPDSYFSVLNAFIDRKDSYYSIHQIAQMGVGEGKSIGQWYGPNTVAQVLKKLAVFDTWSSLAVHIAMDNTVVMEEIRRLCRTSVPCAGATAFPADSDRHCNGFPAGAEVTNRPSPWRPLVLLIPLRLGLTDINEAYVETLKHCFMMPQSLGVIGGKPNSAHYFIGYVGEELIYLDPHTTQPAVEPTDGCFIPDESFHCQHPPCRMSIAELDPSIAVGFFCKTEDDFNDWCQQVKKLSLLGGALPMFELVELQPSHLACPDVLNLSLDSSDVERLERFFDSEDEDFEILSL
tim23-1 inh: tim23-1 yeast growth inhibition | S. cerevisiae tim23-1 growth, BacTiter-Glo luminescence, 24 h | 330,000 tested, 1.3% active | inhibition, % at 20 µM;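 active means growth inhibition of the mutant yeast at or above 50%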;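 further: temperature-sensitive mutant grown at 25 °C; plate controls were DMSO-treated mutant yeast for no effect and medium wells lacking yeast for full effect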
tim10-1 inh: tim10-1 yeast growth inhibition; S. cerevisiae tim10-1 ts strain growth, BacTiter-Glo, 24 h; inhibition, % at 20 µM; 330,000 tested, 2.2% active;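 active means inhibition of at least 40%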;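 further: mutant grown at 25 °C; 0% = DMSO wells with yeast and 100% = wells holding no yeast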
tim10-1 conf: confirmation of tim10-1 mutant yeast growth inhibitors. inhibition, % at 20 µM. 7,400 tested, 56% active. shares compounds with tim10-1 inh. S. cerevisiae tim10-1 ts strain growth, BacTiter-Glo, 24 h;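 active means inhibition of yeast growth at or above a set limit in either of two repeat tests at 20 µM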;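 further: tim10-1 mutant grown at permissive 25 °C to find synthetic lethal compounds; 0% = DMSO yeast wells and 100% = medium wells without yeast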
tim10 confirm: TIM10 yeast growth inhibition, confirmed; shares compounds with TIM10 inh; S. cerevisiae tim10 strain growth, BacTiter-Glo luminescence, 24 h; inhibition, % at 10 µM; 4,600 tested, 63% active;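 active means inhibition of yeast growth at or above a set limit in either of two replicates at 10 µM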;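 further: this counterscreen used the strain with wild-type TIM10; 0% = yeast with DMSO and 100% = medium wells lacking yeast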
tim23-1 conf: confirmation of tim23-1 mutant yeast growth inhibitors; shares compounds with tim23-1 inh; S. cerevisiae tim23-1 growth, BacTiter-Glo luminescence, 24 h; inhibition, % at 20 µM; 4,400 tested, 83% active;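 active means inhibition above about 39% in either of two replicate wells at 20 µM, limit read from the data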;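 further: temperature-sensitive tim23-1 mutant grown at 25 °C; 0% = DMSO wells with yeast and 100% = medium wells without yeast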
* = called active by the depositor; · = no result given.

SMILES | SKKanGAS inh | TIM10 inh | PfHsp90 yeast 2 | ATG4B inh | tim23-1 inh | tim10-1 inh | tim10-1 conf | tim10 confirm | tim23-1 conf
COc1ccc(C(=O)O/N=C(\N)c2cccc(C)c2)cc1OC | -4.6 | 46.2* | 4.3 | -3.1 | 52.7* | 50.9* | 52.3* | 53.6* | 71.2*
Nn1c(SCC(=O)Nc2ccc3c(c2)OCO3)nnc1C1CCCCC1 | -1.7 | 2.5 | -39.1 | -1.1 | 12.5 | 8.8 | · | · | ·
Cc1ccc(/C(N)=N/OC(=O)c2cc(-c3ccccc3)nc3ccccc23)cc1 | -2.6 | 86.5* | -17.5 | -1.0 | 83.9* | 69.6* | 64.5* | 85.8* | 80.0*
Oc1ccc(CNc2ccccc2)c2cccnc12 | -2.9 | 4.9 | 13.4 | -1.8 | -28.4 | 25.6 | · | · | ·
CN1CCN(S(=O)(=O)c2ccc3ccccc3c2)CC1 | -1.7 | 7.9 | 1.9 | -6.3 | -1.7 | -14.1 | · | · | ·
Cc1ccc(S(=O)(=O)CNC(=S)c2ccc3ccccc3c2)cc1 | 62.4* | 33.9 | -14.2 | -2.4 | 52.5* | 43.0* | 20.4 | · | 49.6*
Cc1ccc(/C(N)=N/OC(=O)CCCc2ccccc2)cc1 | 1.3 | 59.5* | 7.1 | 1.2 | 69.6* | 53.9* | 49.2* | 63.2* | 66.5*
CN1Cc2c(N3CCOCC3)nc3sc(C(=O)c4ccc(Br)cc4)c(N)c3c2CC1(C)C | 16.5 | 21.0 | · | 2.4 | 57.8* | 57.7* | -16.4 | · | 52.6*
O=C(COC(=O)c1cccnc1)Nc1cccc(Cl)c1 | -3.7 | -13.4 | 0.3 | -5.8 | 0.4 | 4.7 | · | · | ·
Cc1cc(C(=O)N2CCCC(N3CCN(c4cccc(C(F)(F)F)c4)CC3)C2)no1 (stereo not given) | -6.4 | 7.4 | 3.0 | -6.4 | 25.0 | 20.2 | · | · | ·
COc1ccc(-c2oc3cccnc3c2C#CC2(O)CCCCC2)cc1 | 57.0* | 41.5* | · | 14.7 | 58.3* | 48.2* | 10.9 | 26.1 | 47.6*
Cc1ccc(S(=O)(=O)NC2=C(N3CCN(c4ccccc4F)CC3)C(=O)c3ccccc3C2=O)cc1 | 37.0 | 6.0 | -14.0 | 0.5 | 27.7 | 20.9 | · | · | ·
CCN1CCN(CCCNC(=O)c2ccc(/C=C3/Oc4ccccc4N(Cc4cccc(C)c4)C3=O)cc2)CC1 | 12.3 | -1.8 | 35.2 | -8.8 | 57.0* | 48.9* | 6.8 | · | 48.4*
Cc1cccnc1Nc1nc(-c2ccc(O)cc2)cs1 | -20.1 | 31.3 | 5.7 | -16.5 | 75.4* | 57.1* | 17.4 | · | 57.1*
CCC(C)c1ccccc1N1CC(C(=O)NCCc2ccc(OC)c(OC)c2)CC1=O (stereo not given) | 5.9 | 8.8 | 6.4 | 6.9 | -10.2 | -6.1 | · | · | ·
CCCCCCCCCCCCCCCC[n+]1cccc2ccccc21 | · | 89.2* | 106.1* | 51.4* | 96.3* | 97.6* | 97.9* | -24.0 | 97.3*
Cc1c(NC(=O)/C(C#N)=C/C2CC=CCC2)c(=O)n(-c2ccccc2)n1C (stereo not given) | 4.8 | 13.0 | 42.9 | 1.1 | 24.0 | 30.9 | · | · | ·
COc1cccc(C(=O)O/N=C(\N)c2ccc(C)cc2)c1 | 9.5 | 71.7* | -17.1 | -1.6 | 69.4* | 56.6* | 41.2* | 82.2* | 70.6*
O=C(Nc1ncc(Cc2cccc(Cl)c2Cl)s1)C1CCCO1 (stereo not given) | 8.3 | -31.4 | -11.7 | 7.5 | 30.3 | -7.1 | · | · | ·
O=C(O)c1cccc(CSc2nnc(Cc3ccccc3)o2)c1 | 2.3 | -7.2 | · | 3.8 | 20.8 | 7.2 | · | · | ·
CC1CCc2[nH]c3ccc(C(=O)N4CCCC(C(F)(F)F)C4)cc3c2C1 (stereo not given) | 1.1 | 24.8 | · | 17.4 | 67.7* | 41.8* | 30.2 | · | 54.6*
O=[N+]([O-])c1cc(/C=N/Nc2nc(N3CCOCC3)nc(N3CCOCC3)n2)ccc1Cl | 3.2 | -8.4 | -6.7 | 0.0 | -29.1 | -2.3 | · | · | ·
CC1Cc2ccccc2N1C(=S)NC(=O)c1cccc(Br)c1 (stereo not given) | 93.2* | 59.0* | -164.6 | 7.9 | 52.1* | 44.4* | 32.1* | 5.2 | 58.1*
Cc1ccc(NC(=O)C(C)N2C(=O)c3ccccc3C2=O)cc1 (stereo not given) | -0.5 | -8.2 | -27.1 | -9.3 | -4.5 | -2.8 | · | · | ·
Cc1nc2cc(C(=O)NCc3ccc4c(c3)OCO4)ccc2n1-c1ccc(Br)cc1 | 2.6 | 14.8 | 6.5 | -13.6 | 52.1* | 47.1* | 39.0* | · | 47.6*
SMILES | SKKanGAS inh | TIM10 inh | PfHsp90 yeast 2 | ATG4B inh | tim23-1 inh | tim10-1 inh | tim10-1 conf | tim10 confirm | tim23-1 conf
COc1ccc(-n2cccc2/C=C/[N+](=O)[O-])cc1 | 25.8 | 59.1* | -13.7 | 11.1 | 83.1* | 62.0* | 52.8* | -8.6 | 72.7*
COc1cccc(F)c1C(C[N+](=O)[O-])c1c(N)n(C)c(=O)n(C)c1=O (stereo not given) | -5.1 | 45.8* | 103.2* | -3.7 | 82.2* | 53.9* | 59.5* | 51.6* | 82.3*
Cc1cc(C)c2nc(SCc3ccc([N+](=O)[O-])cc3)nc(C)c2c1 | 0.7 | 5.4 | · | 3.9 | 7.6 | 13.9 | · | · | ·
COc1cc2oc3ccc(C#Cc4ccccn4)cc3c(=O)c2cc1OC | 9.4 | 27.3 | -8.5 | 9.7 | 29.4 | 28.5 | · | · | ·
CCC(=O)NC(=S)NNC(=O)c1ccccc1[N+](=O)[O-] | -1.2 | 53.1* | 10.4 | -5.7 | 56.5* | 45.4* | 76.4* | 60.2* | 64.1*
CC[C@@H](C)C(NC(=O)OC(C)(C)C)c1cn([C@@H](CCCCNC(=O)OC(C)(C)C)C(=O)N2CCN(C(=O)OC(C)(C)C)CC2)nn1 (stereo not given in full) | 5.9 | 5.4 | 7.2 | 1.5 | 7.2 | -3.5 | · | · | ·
Cc1c(C)n(CC(O)CN2C(=O)c3ccccc3S2(=O)=O)c2ccccc12 (stereo not given) | 8.6 | 42.7* | -10.8 | -8.7 | 74.3* | 65.6* | 64.8* | 49.0* | 88.8*
COc1ccc(Cn2c(SCc3ccccc3C)nc3cc(OC)c(OC)cc3c2=N)cc1 | 60.1* | 3.2 | 11.1 | · | 50.9* | 49.6* | -27.2 | · | 1.1
Fc1ccc(CNCc2ccco2)cc1 | -1.6 | -2.2 | -11.3 | 1.8 | 9.3 | 11.5 | · | · | ·
O=c1ccn(Cc2ccccc2)c(SCc2ccccc2)n1 | · | · | -12.8 | -4.2 | · | · | · | · | ·
O=C1Nc2ccc(Br)cc2/C1=C/C1CC=CCC1 (stereo not given) | -3.1 | 58.7* | 102.6* | 0.0 | 59.4* | 59.4* | 50.2* | 70.5* | -22.2
Cc1ccc(N2C(=O)c3ccc(N)cc3C2=O)cc1C | 3.5 | 33.8 | · | -12.9 | 51.5* | 42.5* | 36.4* | · | 43.0*
COc1cc(/C=C/C(=O)c2ccc(Cl)s2)cc(OC)c1O | -14.8 | 42.8* | -129.5 | -4.2 | 67.4* | 61.6* | 59.0* | 44.5* | 52.9*
Cc1nn(CCC(=O)NNC(=S)Nc2ccc([N+](=O)[O-])cc2)c(C)c1[N+](=O)[O-] | 6.6 | 7.1 | -23.1 | -2.9 | 3.8 | -14.9 | · | · | ·
COc1ccc(C(=O)C2CCN(S(=O)(=O)c3ccc4c(c3)OCCO4)CC2)cc1 | 1.0 | 67.9* | -14.2 | -8.4 | 59.5* | 56.3* | 56.5* | 60.7* | 45.9*

Source: PubChem
